Measurements published in paper PMC4336329 (PLoS ONE, 2015).
Among all 310,000 compounds or so, about 2,200 (0.71%) showed an effect of 50% or more. Effects have a minus sign here. For the sample, strong results were picked, then their nearest neighbours and some compounds at random.

molecular target: human ether-à-go-go-related gene (hERG) potassium channel (human, UniProt Q12809); experiment: primary screen, population patch clamp on CHO cells stably expressing hERG; higher = less effect of the substance
Sequence (Q12809 whole entry, looked up): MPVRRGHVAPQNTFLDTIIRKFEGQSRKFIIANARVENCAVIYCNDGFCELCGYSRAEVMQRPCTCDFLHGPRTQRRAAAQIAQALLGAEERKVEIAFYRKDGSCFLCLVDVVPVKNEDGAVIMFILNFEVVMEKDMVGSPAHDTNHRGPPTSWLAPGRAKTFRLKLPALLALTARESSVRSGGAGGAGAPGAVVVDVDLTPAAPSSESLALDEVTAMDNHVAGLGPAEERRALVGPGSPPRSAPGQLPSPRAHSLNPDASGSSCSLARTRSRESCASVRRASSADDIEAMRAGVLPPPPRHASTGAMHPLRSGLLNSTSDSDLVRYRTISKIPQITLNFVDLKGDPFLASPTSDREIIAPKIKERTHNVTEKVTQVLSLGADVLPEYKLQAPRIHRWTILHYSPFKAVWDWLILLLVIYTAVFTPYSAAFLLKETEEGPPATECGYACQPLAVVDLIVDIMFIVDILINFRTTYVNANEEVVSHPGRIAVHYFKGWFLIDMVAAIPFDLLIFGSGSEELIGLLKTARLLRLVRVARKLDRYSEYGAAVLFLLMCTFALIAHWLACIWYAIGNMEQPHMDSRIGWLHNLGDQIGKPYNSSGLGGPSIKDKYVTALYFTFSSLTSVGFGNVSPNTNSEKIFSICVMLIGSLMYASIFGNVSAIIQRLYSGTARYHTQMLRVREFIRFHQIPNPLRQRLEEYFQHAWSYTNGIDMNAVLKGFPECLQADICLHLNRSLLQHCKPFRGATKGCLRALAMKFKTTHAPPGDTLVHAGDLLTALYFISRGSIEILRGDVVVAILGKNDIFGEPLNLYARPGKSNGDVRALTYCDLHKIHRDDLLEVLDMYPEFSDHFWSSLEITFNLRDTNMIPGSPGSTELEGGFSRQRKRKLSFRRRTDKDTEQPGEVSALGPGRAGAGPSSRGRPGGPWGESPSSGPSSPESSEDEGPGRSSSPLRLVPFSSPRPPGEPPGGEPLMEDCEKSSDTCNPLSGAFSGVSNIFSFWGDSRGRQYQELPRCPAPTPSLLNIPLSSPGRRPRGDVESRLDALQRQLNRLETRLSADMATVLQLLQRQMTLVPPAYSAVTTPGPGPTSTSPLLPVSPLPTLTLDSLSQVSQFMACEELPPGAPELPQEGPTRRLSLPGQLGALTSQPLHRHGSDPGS

| Compound | hERG current change (%, negative = inhibition) at 1uM [%] |
| --- | --- |
| CCOCCCN(C)C1CCN(C(=O)c2oc3ccccc3c2NC(=O)Cc2ccc([N+](=O)[O-])cc2)CC1 | -89.1 |
| O=C(NCCc1ccc(Cl)cc1)/C(=C/c1cccnc1)NC(=O)c1ccccc1 | -53.8 |
| COc1ccccc1C(=O)Nc1ccnn1C1CCN(Cc2cnc(N(C)C)s2)CC1 | -24.7 |
| Cc1cccc(CN2CCN(Cc3ccc(-n4cccn4)cc3)CC2CCO)n1 (centres unmarked) | -1.6 |
| CN1CCN(Cc2c(O)ccc3occ(C(=O)c4ccccc4)c23)CC1 | -14.3 |
| Cn1c(=O)c2c(nc(SCCN3CCOCC3)n2Cc2ccccc2)n(C)c1=O | -5.7 |
| COc1cc(C(C)=O)ccc1OCCCN1CCC(Cc2ccccc2)CC1.O=C(O)C(=O)O | -82.8 |
| Cl.N=c1n(CCN2CCCCC2)c2ccccc2n1CC(O)c1ccc(Cl)c(Cl)c1 (centres unmarked) | -70.4 |
| O=C1c2ccccc2C(=O)c2c1cccc2N1CCN(CCO)CC1 | -64.7 |
| Cl.O=[N+]([O-])c1ccc2ncnc(N3CCN(Cc4ccc5c(c4)OCO5)CC3)c2c1 | 11.4 |
| Cc1c(=O)n(OCc2ccccc2)c2ccccc2[n+]1[O-] | 9.46 |
| Cc1ccc(S(=O)(=O)NCC2CCC(C(=O)N3CCN(C)CC3)CC2)cc1 (centres unmarked) | 22.1 |
| Cc1ccc(NC(=O)/C(=C\c2cccs2)NC(=O)c2ccccc2)cc1 | -1.02 |
| CC(COc1ccccc1)N1CCC(CO)(Cc2ccccc2)CC1 (centres unmarked) | -13.3 |
| CC1CN(CC(O)COc2ccc(C#N)cc2)CCN1CC(O)COc1ccc(C#N)cc1 (centres unmarked) | -86.2 |
| CNC(=O)c1cc2c(=O)n3cccc(C)c3nc2n(C(C)C)c1=N | -82.3 |
| CC(C)(C)OC(=O)N[C@@H](Cc1ccccc1)C(=O)N1CCC(C(=O)N[C@@H](Cc2c[nH]c3ccccc23)C(=O)O)CC1 | 15 |
| COc1ccc(C(=O)Oc2ccc(F)cc2C(=O)/C=C/c2ccc(OC)c(OC)c2)cc1 | 0.79 |
| C[N+](C)(C)CCCCCCCCCC[N+](C)(C)C.[Br-] | 7.97 |
| CCCCCC(=O)Nc1ccc(N2CCN(CC)CC2)c(Cl)c1 | -55.6 |
| CCCN(C(=O)CCl)C1=CCCCC1 | 26.6 |

| Compound | hERG current change (%, negative = inhibition) at 1uM [%] |
| --- | --- |
| Cc1cccn2c(=O)c3cc(S(=O)(=O)c4ccccc4)c(=N)n(Cc4ccco4)c3nc12 | 5.3 |
| COc1ccc2[nH]c(=O)c(C(c3nnnn3C3CCCC3)N(C)C3CCCCC3)cc2c1 (centres unmarked) | -3.8 |
| Cc1nc(CCl)cc(=O)[nH]1 | 4.26 |
| CCOC(=O)c1c(C)[nH]c(C(=O)C(C)OC(=O)c2ccc(NC(=O)CC#N)cc2)c1C (centres unmarked) | 17.5 |
| O=C(c1ccco1)N1CCN(Cc2ccc(Cl)cc2)CC1 | 7.26 |
| CCOC(=O)c1oc2ccccc2c1CN1CCCCC1.Cl | -9.66 |
| Cc1cccc(N2CCN(C(=O)Cn3nc(Cc4ccncc4)c4ccccc4c3=O)CC2)c1C | 3.71 |
| COc1ccc(CC2(CO)CCN(Cc3ccncc3)CC2)cc1 | 7.36 |
| Cc1ccc(CNC(=O)CCS(=O)(=O)c2ccc3c(c2)CC(C)N3C(=O)C2CC2)cc1 (centres unmarked) | 0.306 |
| CCOC(=O)C(C(=O)OCC)C(Nc1cccc(Br)c1)c1ccccc1 (centres unmarked) | 14.1 |
| CS(=O)(=O)N(CC(=O)N1CCN(Cc2ccccc2)CC1)c1cccc([N+](=O)[O-])c1 | -73.1 |
| O=C(CSc1ccc2nnc(-c3ccccn3)n2n1)Nc1ccc2c(c1)OCCO2 | -2.96 |
| [O-]/C(=C(\C(=S)NCc1ccccc1)[n+]1ccccc1)c1ccc(Cl)s1 | 0.527 |
| COc1ccc(/C=C(\NC(=O)c2ccc([N+](=O)[O-])cc2)C(=O)NCCCn2ccnc2)cc1 | -14.4 |
| CCC(C)NCCCCOc1ccc(Br)cc1.O=C(O)C(=O)O (centres unmarked) | -0.232 |
| CCOC(=O)c1oc2ccccc2c1NC(=O)c1cccs1 | 0.447 |
| O=C(c1ccc(F)cc1)C1CCN(C(=O)c2ccc(F)cc2)CC1 | 2.31 |
| O=C1NC(=S)N(c2ccccc2)C(=O)/C1=C/c1ccco1 | 5.88 |
| COc1ccc(Cl)cc1C(=O)Nc1ccccc1N1CCN(C)CC1 | -70.4 |
| Cc1ccc2c(c1)nnn2C1CCN(CC(=O)Nc2ccc(F)cc2)CC1 | -20.7 |
| O=C(NCCN1CCOCC1)c1cccc(Cl)c1 | 2.76 |

| Compound | hERG current change (%, negative = inhibition) at 1uM [%] |
| --- | --- |
| Cc1cccc(NC(=O)c2cc3c(=O)n4ccccc4nc3n(CC(C)C)c2=N)c1 | -52.2 |
| Nc1nc(CN2CCN(c3ccccc3F)CC2)nc(Nc2ccccc2)n1 | 0.21 |
| CSc1nnc(-c2ccc(O)cc2)n1C | -1.62 |
| Cc1cccc(NC(=O)Nc2ccc3c(c2)OCO3)n1 | 15.6 |
| O=C(COC(=O)C1(c2ccc(F)cc2)CCCC1)Nc1ncc(C(F)(F)F)cc1Cl | 2.97 |
| CC[n+]1c(/C=C/N(C)c2ccccc2)oc2ccccc21.O=S(=O)([O-])CCO | 12 |
| COc1cc(OC)cc(C(=O)Oc2ccc(/C=N/Nc3nc4ccccc4s3)cc2OC)c1 | 0.482 |
| CCCCN(CCCC)CC(O)COc1ccccc1Br.Cl (centres unmarked) | 1.61 |
| CCN(CC)CCN1c2ccccc2Sc2ccccc21.O=C(O)C(=O)O | -3.5 |
| COc1ccc(/C(C)=N/Nc2ccc(C(=O)O)cc2)cc1OC.O=S(=O)(O)O | 11.7 |
| CC(=O)Nc1ccc(C(=O)Nc2nc(-c3cc(C)n(Cc4ccccc4)c3C)cs2)cc1 | 11.3 |
| Cc1c(C(=O)OCC(=O)N2c3ccccc3CC2C)oc2ccccc12 (centres unmarked) | 14.6 |
| CCOC(=O)C1(Cc2cccc(OC)c2)CCN(Cc2cccnc2)CC1 | 11.5 |
| Cn1c(SCC(=O)NCCc2ccccc2)ncc(C(=O)Nc2ccc(F)cc2)c1=O | 12.5 |
| COc1ccc(CC(=O)OCC(=O)N2CCCc3ccccc32)cc1 | 7.67 |
| CCn1c(SCC(=O)N2CCCC2)nc2ccccc2c1=O | -7.76 |
| COc1cc(CN2CCC(CO)(CCOc3ccccc3)CC2)cc(OC)c1 | -8.26 |
| CN(C)CCN(C(=O)c1ccc2c(c1)OCCO2)c1nc2ccc(Cl)cc2s1.Cl | 10.8 |
| COC(=O)c1ccc(Cn2nc(C)c([N+](=O)[O-])c2C)o1 | 2.01 |
| COc1cc(C(=O)NC2Cc3ccccc3C2)ccc1OC1CCN(C(C)=O)CC1 | 9.82 |
| CN(C)C(C)(C)C#CCC(c1ccccc1)c1ccccc1.Cl | 5.49 |

| Compound | hERG current change (%, negative = inhibition) at 1uM [%] |
| --- | --- |
| CCN1/C(=C/c2cc[n+](C)cc2)C=Cc2cc(C)ccc21.[I-] | -55.5 |
| O=C(c1cccn2c(=O)c3ccccc3nc12)N1CCN(Cc2ccc3c(c2)OCO3)CC1 | -54.4 |
| CCCn1c(N)c(C(=O)CN(C)CC(=O)Nc2ccc(F)cc2)c(=O)[nH]c1=O | -20 |
| Cl.Oc1ccc(Nc2nc(N3CCCC3)c3ccccc3n2)cc1 | -62.7 |
| O=C1OC(c2ccccc2)c2ccccc21 (centres unmarked) | 9.85 |
| COc1cccc(N2CC(C(=O)N3CCC4(CC3)CC(=O)c3ccccc3O4)CC2=O)c1 (centres unmarked) | 3.79 |
| CCOC(=O)C1(CCOc2ccccc2)CCN(Cc2ccncc2)CC1 | -23.5 |
| CCc1nnc(NC(=O)c2ccc(-c3ccccc3F)o2)s1 | 11.7 |
| Cl.c1ccc(Nc2c3c(nc4ccccc24)CCC3)cc1 | -33.1 |
| c1ccc(CC(Nc2ccccn2)c2ccccc2)cc1 (centres unmarked) | -10.6 |
| CCOC(=O)c1oc2ccccc2c1CN1CCOCC1.Cl | -5.9 |
| COc1ccc(OC)c(C(=O)c2coc3ccc(O)c(CN(C)C)c23)c1.Cl | 9.87 |
| COC(=O)c1ccc(CN2CCC(CO)(CCOc3ccccc3)CC2)cc1 | -81.7 |
| CC(=O)Nc1ccc(NC(=O)C2CCN(C(=O)c3ccc([N+](=O)[O-])cc3)CC2)cc1 | 22.3 |
| O=C(c1cc2ccccc2o1)c1nc2c(n1O)CCCCC2 | 9.78 |
| COc1ccc(S(=O)(=O)N(CC(=O)NCc2cccnc2)Cc2ccccc2)cc1 | -51.2 |
| Nc1ccc(C(=O)NCc2ccccc2)cc1 | 8.94 |
| O=C(c1cccc(S(=O)(=O)NCc2ccccc2)c1)N1CCCCC1 | 9.32 |
| CCOC(=O)N1CCN(CC(=O)Nc2ccc(F)c(F)c2)CC1 | 8.59 |
| O=C(NC1CC1)c1ccc(S(=O)(=O)NC2CCCCCC2)cc1 | 2.1 |
